Among all 47,000 compounds or so, about 3,100 (6.6%) were called active. This excerpt belongs to a sample that is enriched for actives. Unmarked numbers belong to inactive results. No stated cut-off is given here; in the data, active means inhibition above about 30%; inactive means the rest.
Molecular target: Ubiquitin carboxyl-terminal hydrolase 17-like protein 5 (Homo sapiens) (UniProt A8MUK1)
Assay: inhibitors of human USP17 deubiquitinase (AID 1645855)
Settings: purified USP17, Ub-rhodamine cleavage fluorescence, 3 h; at 50 µM; active compounds read high

Ubiquitin carboxyl-terminal hydrolase 17-like protein 5 (Homo sapiens), sequence (A8MUK1 whole entry, looked up): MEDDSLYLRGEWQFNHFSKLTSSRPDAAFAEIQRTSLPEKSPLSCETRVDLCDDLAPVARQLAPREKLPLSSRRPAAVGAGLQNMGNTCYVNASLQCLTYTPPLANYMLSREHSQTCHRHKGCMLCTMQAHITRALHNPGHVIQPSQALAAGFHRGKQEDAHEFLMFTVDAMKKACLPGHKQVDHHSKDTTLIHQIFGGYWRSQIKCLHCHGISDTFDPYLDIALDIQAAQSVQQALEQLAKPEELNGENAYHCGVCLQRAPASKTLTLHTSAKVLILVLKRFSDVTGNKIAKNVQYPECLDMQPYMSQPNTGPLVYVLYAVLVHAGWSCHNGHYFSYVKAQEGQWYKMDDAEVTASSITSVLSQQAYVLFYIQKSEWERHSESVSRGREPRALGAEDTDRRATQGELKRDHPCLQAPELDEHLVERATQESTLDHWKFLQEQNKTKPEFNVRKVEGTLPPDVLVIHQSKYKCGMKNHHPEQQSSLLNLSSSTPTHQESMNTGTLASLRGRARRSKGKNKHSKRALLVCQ

SMILES | inhibition
O=c1c2ccccc2nc(-c2ccccc2)n1-c1ccccn1 | -2.09%
O=C1CSC(c2ccc(F)cc2)c2c(-c3ccccc3)nn(-c3ccccc3)c2N1 (stereo not given) | 6.01%
CN1C[C@H]2N(c3ncccn3)CCC[C@@]2(C(=O)NCC2CC2)C1 | 8.79%
c1ccc(C2NCc3ccccc3-n3cccc32)cc1 (stereo not given) | 1.12%
COc1cc([C@@H]2c3cc4c(cc3C[C@@H]3COC(=O)[C@H]32)OCO4)cc(OC)c1OC | 68.6% (active)

Reference: PubChem BioAssay AID1645855 (Buhrlage Lab, Dana-Farber Cancer Institute and Novartis …, 2021)
